Compounds with a hit are over-represented: about 4.3% of the library has one in this group of screens.
DRD3 antagonist: qHTS of D3 Dopamine Receptor Antagonist: qHTS | D(3) dopamine receptor (Homo sapiens), P35462 | D3R cells, DiscoveRx beta-arrestin luminescence, antagonist mode; stronger effect = lower value | max response, negative = inhibition, % | hit rate 2.5% among 360,000 | AID 652054, 2013; in the data active = max response below about -50%; inconclusive = no clear call, values can overlap the other calls
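Cells plated overnight at 1500 cells/well, then exposed to library compounds with dopamine controls for 90 minutes at 37 degrees C. DiscoveRx reagent added for 30–60 minutes at room temperature; luminescence read, quantitative HTS format.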
GLP-1R inv ag: qHTS of GLP-1 Receptor Inverse Agonists (Inhibition Mode); HEK293 GLP-1R CRE-luciferase, luminescence, 24 h; GLP-1R form is constitutively active; Glucagon-like peptide 1 receptor (Homo sapiens), P43220; hit rate 1.6% among 410,000; Potency, µM (top dose mostly 38.3 µM), most hits filed as inhibitors; note: nearly all actives have a fitted effect of over 55% in size
Target sequence (P43220 whole entry, looked up): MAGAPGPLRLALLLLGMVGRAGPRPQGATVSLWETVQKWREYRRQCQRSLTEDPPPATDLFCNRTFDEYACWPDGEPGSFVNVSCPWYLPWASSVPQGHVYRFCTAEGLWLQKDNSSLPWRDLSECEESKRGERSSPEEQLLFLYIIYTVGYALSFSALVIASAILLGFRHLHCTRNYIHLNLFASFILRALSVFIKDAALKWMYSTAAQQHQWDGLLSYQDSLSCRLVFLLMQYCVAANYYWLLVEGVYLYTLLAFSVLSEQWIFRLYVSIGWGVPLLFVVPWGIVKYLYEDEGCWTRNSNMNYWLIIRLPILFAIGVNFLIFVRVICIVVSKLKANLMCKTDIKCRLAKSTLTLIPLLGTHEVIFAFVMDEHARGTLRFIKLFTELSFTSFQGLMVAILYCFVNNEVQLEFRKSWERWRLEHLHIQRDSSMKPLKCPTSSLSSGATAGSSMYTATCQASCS
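HEK293 cells stably co-expressing a cAMP-responsive luciferase reporter and constitutively active GLP-1R were seeded, incubated 12 h, then exposed to compounds for 24 h at 37 C. Luminescence was read 12 min after detection reagent; inverse agonists lower signal.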
GLP-1R agonist: qHTS of GLP-1 Receptor Agonists; AID 624172, 2012; Glucagon-like peptide 1 receptor (Homo sapiens), P43220; HEK293 GLP-1R CRE-luciferase, luminescence, 4-6 h; cells express a hypersensitive GLP-1R form; hit rate 0.007% among 380,000; Potency, µM (series often up to 45.6 µM), most hits filed as activators
D3 ag: qHTS of D3 Dopamine Receptor Agonist: qHTS. D(3) dopamine receptor (Homo sapiens), P35462. D3R DiscoveRx beta-arrestin cells, luminescence, 90 min. max activation, %. hit rate 0.58% among 410,000; in the data active = max activation above about 30%
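Cells at 1500/well, incubated overnight, then treated with pinned compounds (dopamine as control) for 90 min at 37 degrees C. DiscoveRx reagent added for 30 - 60 minutes at room temperature; luminescence read.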
Numbers stand for hits; n = inactive; u = inconclusive; x = not tested or not shown; [ ] = dose if it differs, or a comment. Unless noted, calls come from the whole dose curve; as a rule, active = well fitted curve in the direction sought with a large enough effect; inconclusive = small, poorly fitted or top-dose-only effect, or another doubt; inactive = no such curve, though single readings can be large; an effect the other way counts as inactive or inconclusive.

SMILES	DRD3 antagonist	GLP-1R inv ag	GLP-1R agonist	D3 ag
CC(=O)NC(c1cccc(F)c1)c1nc(-c2cccs2)cs1 (stereo not given)	n	n	n	n
COc1ccc(N(C(=O)c2ccc(OC)c(OC)c2)S(=O)(=O)c2ccc(Cl)cc2)cc1	x	u	x	n
O=C1[C@@H]2Cc3ccccc3CN2C(=O)N1c1cccc(F)c1	n	n	n	37
Cc1cc(=O)oc2cc(OCC(O)CN3CCc4ccccc4C3)ccc12 (stereo not given)	-55	n	n	n
CN(C)c1ccc(C(=S)N2CCN(Cc3ccccc3)CC2)cc1	-50.3	11.2µM	n	n
COc1ccc(N2CCN(C(=O)Cn3nc(Cc4cccnc4)c4ccccc4c3=O)CC2)cc1	x	n	x	70.2
Cc1ccc(-n2c(=O)c3ccc(C(=O)NCc4ccco4)cc3n(Cc3ccc(Cl)cc3)c2=O)cc1	x	u	x	n
CCNC1=C(Cl)C(=O)c2ccccc2C1=O	u	u	n	n
Cc1ccc(-c2nnc(SCC(=O)Nc3ccccc3F)o2)cc1	n	2.2µM	n	n
CCCS(=O)(=O)Nc1cccc(-c2cn3ccc(C)cc3n2)c1	x	n	x	n
O=C(CSc1nc2ccccc2s1)N/N=C/c1cc([N+](=O)[O-])ccc1O	-61	u	n	n
Cc1ccc(S(=O)(=O)N(CC(=O)N/N=C/c2ccco2)c2cc(Cl)cc(Cl)c2)cc1	u	6.31µM	n	n
CC(C)NCCOCCSc1ccc(Cl)cc1	-84	13µM	n	n
O=C(O)c1cc(O)c2c(c1)[C@H]([C@H]1c3cc(C(=O)O)cc(O)c3C(=O)c3c(O[C@@H]4O[C@H](CO)[C@@H](O)[C@H](O)[C@H]4O)cccc31)c1cccc(O[C@@H]3O[C@H](CO)[C@@H](O)[C@H](O)[C@H]3O)c1C2=O	x	x	x	n
CC(C)c1ccc(NC(=O)N2CCN(c3ccc(Cl)c(Cl)c3)CC2)cc1	x	7.9µM	x	n
Cc1oc(-c2ccccc2F)nc1CS(=O)(=O)CC(=O)NCCN1CCCC1	n	n	n	n
CC1=C(C(N)=O)C(c2cccc(Br)c2)n2nc(SCc3ccccc3)nc2N1 (stereo not given)	x	n	n	n
Cc1cc2c(cc1C)CSC(c1ccccc1OC(=O)C(C)C)SC2	n	10µM	n	n
CCN(CC)CCCNC(=O)Cn1nc([N+](=O)[O-])c(Cl)c1C	n	n	n	n
O=S(=O)(c1ccc(Cl)cc1)c1nc(-c2ccccc2F)oc1NCCCN1CCOCC1	-60.3	n	n	n
CC(=O)N1CN(C2CCS(=O)(=O)C2)Cc2c1sc1c2CCCC1 (stereo not given)	-56	n	n	n
CCOC(=O)N1CCN(C(=O)c2oc3ccc(S(=O)(=O)N4CCCCC4)cc3c2C)CC1	n	n	n	44.0
CCc1ccc(NC(=O)CN2C(=O)C(c3ccc(C)cc3)=NC23CCCCC3)cc1	x	11µM	x	n
NNC(=O)CN1C(=O)Nc2ccc(Br)cc2C1c1ccccc1 (stereo not given)	n	n	n	n
COc1cccc(C(=O)Nc2nnc(C(C)C)s2)c1	n	11µM	n	n
SMILES	DRD3 antagonist	GLP-1R inv ag	GLP-1R agonist	D3 ag
Cc1ccnc(NC(c2ccsc2)c2ccc3ccc(C)nc3c2O)c1 (stereo not given)	-98.3	u	n	n
N#CC[C@H](c1ccccc1)N1CCN(Cc2ccccc2)CCC1=O	n	n	n	34.3
CC(C)N(C(=O)COC(=O)c1cccc(N(C)C)c1)c1ccccc1	n	4.5µM	n	n
COc1ccc(CN2C(=O)C(CC(=O)NCCCCc3ccccc3)CC(C(=O)N(C(C)C)C(C)C)=C2C)cc1 (stereo not given)	n	11µM	n	n
COc1ccc(NC(=O)CN2CCN(CC(=O)Nc3ccccc3Cl)CC2)c(OC)c1	n	n	n	30
COc1cccc(C(=O)Nn2c(-c3cccs3)nc3ccccc3c2=O)c1OC	n	n	n	n
C[C@@H]1CN([C@@H](C)CO)C(=O)c2cc(NC(=O)c3ccccc3)ccc2O[C@@H](C)CCCCO[C@@H]1CN(C)Cc1ccc(C(F)(F)F)cc1	n	11µM	n	n
COc1c(C(=O)Nc2ccc(Cc3ccncc3)cc2)ccc2ccccc12	n	u	n	34
Cc1nn(C)c2c1c(-c1ccccc1)cc(=O)n2CC(=O)NC(C)(C)C	x	n	x	n
Cc1ncc(CSc2ccc(Cl)cc2)c(CO)c1O	n	n	n	n
O=C(NC1CCCCCC1)C(Cc1ccccc1)n1cccc1 (stereo not given)	n	u	n	n
Cc1c(C(=O)NC2CC2)oc2ccc(S(=O)(=O)N3CCCCCC3)cc12	n	u	n	n
COc1cc(Cl)c(C)cc1NCC(=O)Nc1cccc(S(=O)(=O)N2CCCC2)c1	n	8.9µM	n	n
COc1cccc(C(c2sc3nc(-c4ccco4)nn3c2O)N2CCC(C)CC2)c1 (stereo not given)	x	n	x	n
CC1(c2nc3ccccc3[nH]2)CCC(=O)N1Cc1cccs1 (stereo not given)	n	n	n	n
C=C1C(=O)OC2C1CCC(C)=C1C(=O)C3OC3(C)C12 (stereo not given)	-129	u	n	n
NS(=O)(=O)c1ccc(CCNC(=O)c2ccc3nc(CCc4ccccc4)oc3c2)cc1	x	n	x	n
COc1cccc(NC(=O)N2CCc3nc(NCc4cccc(Oc5ccccc5)c4)ncc3C2)c1	n	10µM	n	n
O=C1N(CN2CCC3(CC2)OCCO3)c2ccccc2C12OCCCO2	n	n	n	n
CCCCCCCCCCCC(=O)OC[C@@H](O)C1OC[C@H](O)[C@H]1O (stereo not given in full)	x	x	x	n
OC(CNCc1ccc(F)cc1)(c1ccc(F)cc1)c1ccc(F)cc1	-51	u	n	n
Cc1ccc2c(c1)C(=O)C(=O)N2Cc1ccc(OC(C)C)cc1	x	1.1µM	x	n
COc1ccc(/C=C2/SC(=O)N(CCNC(=O)C3COc4ccccc4O3)C2=O)cc1 (stereo not given)	n	n	n	n
C[N+](C)(C)CC/C=C1/c2ccccc2CSc2ccccc21	n	n	n	n
OCC1(CC2CCCCO2)CCN(C/C=C/c2ccccc2)CC1 (stereo not given)	-67.8	n[7.66 µM]	n	n
COc1cc(CNCc2ccccn2)ccc1OCc1ccc(Cl)cc1Cl	-67	u	n	n
Cc1nn(-c2ccccc2)c(Cl)c1C(=O)N1CCN(C)CC1	n	n	n	n
C=C1C(=O)OC2C=C(CO)C3OC3C3OC3(C)CC(OC(=O)/C(=C/C)COC(C)=O)C12 (stereo not given)	-81	n	n	n
CC(=O)N(C1=C(N2CCOCC2)C(=O)c2ccccc2C1=O)c1ccc(C(=O)O)cc1	n	u	n	n
O=C(Nc1ccccc1C(F)(F)F)C1(S(=O)(=O)c2ccc(Cl)cc2)CC1	x	n	x	n
